Results from PubChem BioAssay (NCI).
Compounds without any hit were thinned out: in the full panel of roughly 83,000, 20% have a hit.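 Single-concentration screen, 48 h exposure, 96-well plates. Endpoint: percent growth. Below 10 = active.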 The source made the active and inactive calls.

Assays:
Assay in all cases: NCI-60 one-dose screen, 48 h (100 = growth as untreated, 0 = no growth, -100 = all killed)
Details in all cases: 10 µM unless noted
SK-MEL-2 melanoma = tested on: SK-MEL-2 melanoma
EKVX NSCLC = tested on: EKVX NSCLC
SN12C renal = tested on: SN12C renal
UO-31 renal = tested on: UO-31 renal
TK-10 renal = tested on: TK-10 renal
ACHN renal = tested on: ACHN renal
CAKI-1 renal = tested on: CAKI-1 renal
A498 renal = tested on: A498 renal
CCRF-CEM leukemia = tested on: CCRF-CEM leukemia
MOLT-4 leukemia = tested on: MOLT-4 leukemia

Measured: growth

COc1cccc(CNc2ccc3ncnc(Nc4ccc(F)c(Cl)c4)c3c2)c1
inactive: SK-MEL-2 melanoma 94.9% | EKVX NSCLC 26% | SN12C renal 52.8% | UO-31 renal 32.5% | TK-10 renal 29.8% | ACHN renal 26.2% | CAKI-1 renal 34.6% | A498 renal 45.1% | CCRF-CEM leukemia 75.1% | MOLT-4 leukemia 69.9%

O=S(=O)(NCCCNc1nccc(-c2c(-c3ccc(F)c(O)c3)nc3sccn23)n1)c1ccccc1
inactive: SK-MEL-2 melanoma 24.9% | EKVX NSCLC 106% | SN12C renal 59% | UO-31 renal 31.1% | TK-10 renal 120% | ACHN renal 52.3% | CAKI-1 renal 55.9% | A498 renal 104% | CCRF-CEM leukemia 38.2% | MOLT-4 leukemia 50.9%

COC(=O)Nc1nc2ccc(S(=O)c3ccccc3)cc2[nH]1 (stereo not given)
inactive: SK-MEL-2 melanoma 48.1% | EKVX NSCLC 80% | SN12C renal 82.2% | UO-31 renal 65% | TK-10 renal 92.9% | ACHN renal 86.1% | CAKI-1 renal 63.2% | A498 renal 56.6% | CCRF-CEM leukemia 66.9% | MOLT-4 leukemia 70.5%

O=C(NCCCl)Nc1ncccc1OCc1ccccc1
inactive: SK-MEL-2 melanoma 101% | EKVX NSCLC 98.9% | SN12C renal 97% | UO-31 renal 94.9% | TK-10 renal 88.9% | ACHN renal 110% | CAKI-1 renal 97.9% | A498 renal 90% | CCRF-CEM leukemia 106% | MOLT-4 leukemia 95.3%

COc1ccc(/C=C(\C#N)n2nnc3cc(F)c(F)cc32)cc1
inactive: SK-MEL-2 melanoma 50.9% | EKVX NSCLC 51.9% | SN12C renal 58.9% | UO-31 renal 52.8% | TK-10 renal 72.4% | ACHN renal 55.4% | CAKI-1 renal 54.4% | A498 renal 76.2% | CCRF-CEM leukemia 24.3% | MOLT-4 leukemia 22.4%

Cn1c(=O)c2nc(/C=C/c3ccccc3)c(=O)[nH]c2n(C)c1=S
inactive: SK-MEL-2 melanoma 109% | EKVX NSCLC 101% | SN12C renal 104% | UO-31 renal 86.9% | TK-10 renal 115% | ACHN renal 105% | CAKI-1 renal 92.1% | A498 renal 97.8% | CCRF-CEM leukemia 101% | MOLT-4 leukemia 103%

O=C1Nc2ccc(C(=O)O)cc2/C1=N/c1nnc(Sc2ccccc2)s1
inactive: SK-MEL-2 melanoma 112% | EKVX NSCLC 104% | SN12C renal 96.9% | UO-31 renal 84.3% | TK-10 renal 106% | ACHN renal 98.4% | CAKI-1 renal 85.9% | A498 renal 86.8% | CCRF-CEM leukemia 99.7% | MOLT-4 leukemia 105%

Nc1c(C(=O)Nc2ccncc2)sc2nc3c(cc12)C(O)CCC3 (stereo not given)
inactive: SK-MEL-2 melanoma 97.4% | EKVX NSCLC 99.9% | SN12C renal 96.3% | UO-31 renal 81.8% | TK-10 renal 91% | ACHN renal 96.4% | CAKI-1 renal 99.6% | A498 renal 112% | CCRF-CEM leukemia 94.6% | MOLT-4 leukemia 98%

C1CN(SSN2CCOCC2)CCO1
inactive: SK-MEL-2 melanoma 63.1% [100 µM] | EKVX NSCLC 13.1% [100 µM] | A498 renal 75.8% [100 µM] | CCRF-CEM leukemia 11.8% [100 µM] | MOLT-4 leukemia 50.4% [100 µM]
active: SN12C renal -74.7% [100 µM] | UO-31 renal -37.5% [100 µM] | TK-10 renal -72.8% [100 µM] | ACHN renal -70.1% [100 µM] | CAKI-1 renal -48.4% [100 µM]

COc1cc2c(cc1OC)C(C)N(S(N)(=O)=O)CC2 (stereo not given)
inactive: SK-MEL-2 melanoma 106% | EKVX NSCLC 107% | SN12C renal 88.7% | UO-31 renal 81.9% | TK-10 renal 103% | ACHN renal 102% | CAKI-1 renal 101% | A498 renal 102% | CCRF-CEM leukemia 80% | MOLT-4 leukemia 91.8%

N#Cc1c(-c2ccccc2)cc(-c2ccc(Nc3nc(Nc4ccc(Cl)cc4)nc(Nc4ccc(Cl)cc4)n3)cc2)nc1N
active: EKVX NSCLC 9.99% | UO-31 renal -82.4% | TK-10 renal -60.1% | ACHN renal -32.5% | CCRF-CEM leukemia 4.06% | MOLT-4 leukemia 4.72%
inactive: SK-MEL-2 melanoma 34% | SN12C renal 50.2% | CAKI-1 renal 20.1% | A498 renal 81.8%

O=C(Nc1ccc(Oc2cccc(F)c2)c(Cl)c1)c1cccnc1
inactive: SK-MEL-2 melanoma 36.5% | EKVX NSCLC 49.6% | SN12C renal 36.4% | UO-31 renal 39.7% | TK-10 renal 59.9% | ACHN renal 35.2% | CAKI-1 renal 32.5% | CCRF-CEM leukemia 24% | MOLT-4 leukemia 40.2%
active: A498 renal 4.16%

CCSC(SCC)c1ccc(Cl)cc1
inactive: SK-MEL-2 melanoma 116% | EKVX NSCLC 106% | SN12C renal 99.7% | UO-31 renal 92.5% | TK-10 renal 116% | ACHN renal 107% | CAKI-1 renal 82.9% | A498 renal 93.4% | CCRF-CEM leukemia 108% | MOLT-4 leukemia 110%

Cc1cccc(/C=C/c2c(C(=O)/C=C/c3ccccc3)c(C)nc3ccccc23)c1
active: SK-MEL-2 melanoma -60.8% | EKVX NSCLC 0.995% | SN12C renal -44.3% | UO-31 renal -94.2% | TK-10 renal -6.55% | ACHN renal -23% | CAKI-1 renal -36.2% | A498 renal -38.2% | CCRF-CEM leukemia 6.17% | MOLT-4 leukemia 5.83%

CCCCCC(/C=N\NC(=S)N/N=C/C(=C/c1ccccc1)CCCCC)=C\c1ccccc1
inactive: SK-MEL-2 melanoma 80.9% | EKVX NSCLC 76.6% | SN12C renal 68.1% | UO-31 renal 45.4% | TK-10 renal 87.3% | ACHN renal 69.3% | CAKI-1 renal 42.1% | A498 renal 70.1% | CCRF-CEM leukemia 31.1% | MOLT-4 leukemia 42%

C#CCOC(=O)/C=C/c1cn(-c2ccccc2)nc1-c1ccc(OC)cc1
inactive: SK-MEL-2 melanoma 90.4% | EKVX NSCLC 93.4% | SN12C renal 77.3% | UO-31 renal 54% | TK-10 renal 91.6% | ACHN renal 77% | CAKI-1 renal 67.6% | A498 renal 81.7% | CCRF-CEM leukemia 97.5% | MOLT-4 leukemia 75.8%

Fc1cccc(Oc2ccc(Nc3ncnc4ccc(OCCCN5CCOCC5)cc34)cc2Cl)c1
active: A498 renal -4.84%
inactive: SK-MEL-2 melanoma 93.3% | EKVX NSCLC 20.7% | SN12C renal 82.9% | UO-31 renal 30.4% | TK-10 renal 26.4% | ACHN renal 32.3% | CAKI-1 renal 30.4% | CCRF-CEM leukemia 58.8% | MOLT-4 leukemia 53.9%

Cc1cn(-c2cc(NC(=O)c3cncc(C#Cc4cnc(N)c5ncccc45)c3)cc(C(F)(F)F)c2)cn1
inactive: EKVX NSCLC 85.1% | SN12C renal 58.3% | UO-31 renal 25.4% | TK-10 renal 90.3% | ACHN renal 73.4% | CAKI-1 renal 92% | A498 renal 60.7% | CCRF-CEM leukemia 32.5% | MOLT-4 leukemia 34.7%
active: SK-MEL-2 melanoma 6.39%

N#CC1=C(c2ccccc2)Nc2c(c(-c3ccc(Cl)cc3)nn2-c2ccccc2)C12C(=O)Nc1ccc(Cl)cc12 (stereo not given)
inactive: SK-MEL-2 melanoma 94.8% | EKVX NSCLC 61.6% | SN12C renal 84.9% | UO-31 renal 47.8% | TK-10 renal 73.7% | ACHN renal 80.6% | CAKI-1 renal 44.5% | A498 renal 69% | CCRF-CEM leukemia 61.4% | MOLT-4 leukemia 52.5%

COc1cc(C2c3cc(OC(C)=O)c(OC)cc3CC3C(=O)OCC32)ccc1OC(C)=O (stereo not given)
inactive: SK-MEL-2 melanoma 132% | EKVX NSCLC 111% | SN12C renal 93.2% | UO-31 renal 78.2% | TK-10 renal 122% | ACHN renal 94.3% | CAKI-1 renal 97.1% | A498 renal 180% | CCRF-CEM leukemia 92.4% | MOLT-4 leukemia 112%

CCOC(=O)Cc1cnc(N/N=C(\C)c2cc3ccccc3o2)s1
inactive: SK-MEL-2 melanoma 113% | EKVX NSCLC 85.1% | SN12C renal 99.1% | UO-31 renal 64.7% | TK-10 renal 144% | ACHN renal 90.7% | CAKI-1 renal 81.6% | A498 renal 113% | CCRF-CEM leukemia 92.5% | MOLT-4 leukemia 55.5%

Cc1[nH]c(C(=O)Nc2ccc(C(=O)N3CCN(c4cc5c(cc4F)c(=O)c(C(=O)O)cn5C4CC4)CC3)cc2OC(C)C)c(Cl)c1Cl
inactive: SK-MEL-2 melanoma 105% | EKVX NSCLC 80.5% | SN12C renal 31.2% | UO-31 renal 56.2% | TK-10 renal 82.7% | ACHN renal 67.9% | CAKI-1 renal 74.8% | A498 renal 55.6% | CCRF-CEM leukemia 53% | MOLT-4 leukemia 93.3%

CCC1=C[C@@H]2C[C@]3(C(=O)OC)c4[nH]c5ccccc5c4CC[N@+](CC(=O)Nc4cc5c(cc4OC)N(C)[C@H]4[C@@](O)(C(=O)OC)[C@H](OC(C)=O)[C@]6(CC)C=CCN7CC[C@]54[C@@H]76)(C2)[C@H]13
inactive: SK-MEL-2 melanoma 105% | EKVX NSCLC 105% | SN12C renal 105% | UO-31 renal 84.4% | TK-10 renal 98.6% | ACHN renal 106% | CAKI-1 renal 93.2% | A498 renal 121% | CCRF-CEM leukemia 80.6% | MOLT-4 leukemia 108%

CCCn1cc2c(=O)nc3sc(Cc4ccccc4)c(C)n3c2n1
inactive: SK-MEL-2 melanoma 93.7% | EKVX NSCLC 104% | SN12C renal 104% | UO-31 renal 78.5% | TK-10 renal 92.9% | ACHN renal 109% | CAKI-1 renal 87.7% | A498 renal 100% | CCRF-CEM leukemia 92.3% | MOLT-4 leukemia 78%

Cc1cc(C)c2c(c1)N(C)c1ncnc(-n3cnc4cc(C)ccc43)c1CC2C (stereo not given)
active: A498 renal 6.61% | CCRF-CEM leukemia 0.648%
inactive: SK-MEL-2 melanoma 16.7% | EKVX NSCLC 39% | SN12C renal 43.1% | UO-31 renal 33.1% | TK-10 renal 40% | ACHN renal 49.6% | CAKI-1 renal 32.8% | MOLT-4 leukemia 12.7%

Clc1ccc2c(c1)C(c1c[nH]c3ccccc13)(c1c[nH]c3ccccc13)CCO2
active: SK-MEL-2 melanoma -52% | TK-10 renal -43.1%
inactive: EKVX NSCLC 81.9% | SN12C renal 85.3% | UO-31 renal 54.2% | ACHN renal 76.8% | CAKI-1 renal 78.2% | A498 renal 101% | CCRF-CEM leukemia 45.1% | MOLT-4 leukemia 32.4%
